Pf growth 96h – P. falciparum growth inhibition at 96 hour, primary screen for plastid delayed-death inhibitors | P. falciparum luciferase reporter growth, 96 h | Potency, µM (titrated, usually from 28.7 µM), for inactives: at the highest dose activity change, negative = inhibition, usual class: inhibitors | 320,000 compounds, 6.9% hits | AID 504834; further: on the % scale 0 is the no-effect control and ±100 the full control effect
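Erythrocytes infected with luciferase-expressing P. falciparum were dispensed at 2% hematocrit and 0.05% parasitemia (final), then incubated with compounds 96 hours at 37 C in 5% CO2. Luminescence after detection reagent addition reported growth.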
Pf growth 48h – inhibits P. falciparum growth in the first generation, 48 h. 310,000 compounds, 5.9% hits. Potency, µM (titrated, usually from 28.7 µM), without a hit: at the highest dose activity change, negative = inhibition, most hits filed as inhibitors. P. falciparum luciferase growth in erythrocytes, 48 h; further: on the % scale 0 is the no-effect control and ±100 the full control effect
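Growth was read as firefly luciferase luminescence after a 48 h, 37 C, 5% CO2 exposure of compounds to reporter-bearing P. falciparum cultures (0.1% parasitemia, 2% hematocrit final) in Albumax-supplemented RPMI 1640.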
Sm TGR inh – S. mansoni TGR enzyme inhibition. purified TGR, DTNB reduction, TNB absorbance 405 nm. Q962Y6. AID 485364. 360,000 compounds, 3% hits. Potency, µM (highest dose often 114 µM), inactives show at the highest dose activity change, negative = inhibition, usual class: inhibitors; further: on the % scale 0 is the no-effect control and ±100 the full control effect; nearly all actives have a fitted effect of over 60% in size
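Kinetic colorimetric format: TGR-catalysed, NADPH-driven DTNB reduction monitored via TNB absorbance. Enzyme dispensed at 20 nM; compound exposure 15 min at room temperature before reaction start.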
NS1 inh – blocks influenza NS1 protein function | 270,000 compounds, 0.4% hits | Potency, µM (titrated, usually from 46.1 µM), inactives show at the top dose activity, positive = more growth; calls by dose curve; further: actives are rising curves; nearly all actives have a fitted effect of over 50% in size
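Compounds were scored for reversing the slow growth caused by influenza A NS1 in S. cerevisiae, measured by optical density at 600 nm. Assay medium contained 2% galactose at pH 6.0; NS1-free yeast of the same strain were the positive control.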
AMA1 RON2 block – disrupts binding of P. falciparum AMA1 to RON2; AlphaScreen AMA1-biotinylated RON2 peptide binding; Potency, µM (doses to about 58.2 µM), without a hit: top-dose activity change, negative = inhibition, hits mostly inhibitors; 360,000 compounds, 0.2% hits; AID 720542;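 further: 0% = vehicle wells and -100% = peptide control; nearly all actives have a fitted effect of over 45% in size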
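AMA1 (3D7) with his tag at 25 nM final met compounds first, then biotinylated RON2 peptide at 25 nM; detection used donor plus acceptor beads, 10 µg/mL apiece, read by AlphaScreen after 30 min at room temperature.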
Active calls of the source: *; ? = inconclusive; / = no result given; ! = a repeat was not active; [ ] = dose if it differs, or a comment. This is a sample that favours compounds with a hit; in the whole collection about 11% have one here. Unless noted, the call rests on the fitted dose curve; in most records, active means well fitted curve in the direction sought with a large enough effect; inconclusive means small, poorly fitted or top-dose-only effect, or another doubt; inactive means no such curve, though single readings can be large; an effect the other way counts as inactive or inconclusive. Potency means the concentration at half of the fitted maximal effect.

SMILES	Pf growth 96h	Pf growth 48h	Sm TGR inh	NS1 inh	AMA1 RON2 block
COCCn1c(SCC(=O)Nc2cccc(C)c2)nnc1C(C)C	0.165µM*	14.9%	-26.7%	-5.7%	3.5%
Cc1ccnc(NC(=O)c2ccc(NC(=O)CC3SC(N4CCCC4)=NC3=O)cc2)c1 (stereo not given)	?	?	10.6%	/	-4.0%
CCn1c(N)c(C(=O)NCCOC)sc1=S	-3.6%	/	4.2%	-16.4%	0.0%
CCN(CC)c1nc(-c2ccc(C(C)(C)C)cc2)nc2ccccc12	/	/	10.6%	/	/
O=C(CSc1ccc(Cl)cc1)c1ccco1	?	17.4%	5.62µM*	?	-25.7%
O=C(Nc1cccc(-c2cccc(Cl)c2)c1)C1CCN(CC2CCOC2)CC1 (stereo not given)	23.2%	8.28µM*	-17.9%	-15.1%	-0.5%
O=S(=O)(Nc1ccc(O)c2ccccc12)c1cccs1	-16.8%	0.0%	20µM*	-40.8%	-8.5%
NC(=O)C1CCN(c2nc(-c3ccccc3)nc3c2oc2ccccc23)CC1	1.47µM*	30.9%	-1.8%	3.4%	14.2%
CCOC(=O)c1cc(OC(=O)c2ccccc2)n(-c2ccccc2)n1	-13.3%	/	-4.1%	17.5%	-2.2%
CCOc1ccc(N2CC(C(=O)Nc3ccccc3OC)CC2=O)cc1 (stereo not given)	?	?	-11.5%	1.1%	7.6%
O=C(CC1c2ccccc2C=C(c2ccsc2)N1c1ccc(-c2cccnc2)cc1)C1CC1 (stereo not given)	/	/	/	/	3.3%
Cc1ccc([C@H]2C[C@H](n3cc(COC(=O)c4ccccc4)nn3)[C@@H](O)CN2C(=O)C2CCCCC2)cc1	/	/	/	/	-1.1%
CC(C)CSc1nc(N2CCOCC2)c2c(c1C#N)CC(C)(C)SC2	?	9.28µM*	-1.1%	-0.1%	-19.8%
O=C(CCn1cnc2ccccc2c1=O)Nc1nc(-c2ccc(Br)cc2)cs1	9.28µM*	-5.1%	0.0%	7.3%	-6.1%[2.32 µM]
CCOC(=O)C1CCN(C(=S)NC(=O)c2cccs2)CC1	1.6%	?	0.0%	0.2%	64.1%
CC(C)CN(C(=O)/C=C/c1nc2ccccc2s1)C1CCS(=O)(=O)C1 (stereo not given)	7.38µM*	?	-21.5%	/	16.2%
CSc1cccc(NC(=S)NCCCN2CCN(c3ccc(F)cc3)CC2)c1	8.28µM*	?	-19.9%	1.9%	-5.6%
CCOC(=O)c1ccc(S(=O)(=O)N2CCN(C(=O)c3cc(=O)c4ccccc4o3)CC2)cc1	?	-9.3%	3.9%	-2.3%	-8.1%
COC(=O)C1=C(C)Nc2sc(C(N)=O)c(N)c2C1c1ccncc1 (stereo not given)	?	-28.8%	-3.1%	19.1%	-6.0%
O=C(Cn1ncc(Cl)c(Cl)c1=O)c1ccc(Cl)cc1	?	-29.0%	?	-13.1%	-1.0%
C=CCn1c(C)cc(C(=O)Cn2ncc(Cl)c(Cl)c2=O)c1C	9.2%	2.6%	39.8µM*	3.9%	-20.5%
Cc1ccc(S(=O)(=O)Nc2ccc(O)c3cccnc23)cc1	9.28µM*	6.57µM*	-19.2%	12.3%	29.2%
Cc1cc(C)n(-c2nc3ccccc3c(=O)n2OCC(=O)OCc2ccccc2)n1	?	1.47µM*	-8.7%	-85.8%	2.2%
CCOC(=O)C1=C(C)N=c2sc(=Cc3ccc(OCC(=O)O)cc3)c(=O)n2C1c1ccc(Cl)cc1 (stereo not given)	/	/	/	/	-16.5%
CC1CCN(S(=O)(=O)c2ccc(C(=O)Nc3nnc(-c4ccco4)o3)cc2)CC1	14.7µM*	?	0.0%	-1.8%	28.5%
SMILES	Pf growth 96h	Pf growth 48h	Sm TGR inh	NS1 inh	AMA1 RON2 block
Cc1nn(C2CCS(=O)(=O)C2)c(Cl)c1/C=C/C(=O)OCC(=O)Nc1ccc2c(c1)OCO2 (stereo not given)	?	-2.5%	4.9%	/	-2.2%
COc1ccccc1-c1c(-c2ccc(O)cc2O)n[nH]c1C(F)(F)F	13.1µM*	?	3.9%	5.4%	68.8%
O=C(NCc1nnc(SCC(=O)N2CCN(c3ccccc3)CC2)o1)c1c(F)cccc1Cl	10.4µM*	-15.6%	-6.6%	-18.1%	14.3%
O=C(Cc1ccc(Cl)cc1)Nc1ccc(S(=O)(=O)N2CCOCC2)cc1	6.1%	?	-9.3%	-3.7%	-3.1%
Cc1ccc(NC(=O)CCCc2nnc3n(C)c(=O)c4sccc4n23)cc1F	/	/	0.1%	/	/
Cc1cccc(NC(=O)c2ccc(NC(C)c3ccccc3)c([N+](=O)[O-])c2)n1 (stereo not given)	-2.1%	9.28µM*	12.5%	3.3%	2.8%
O=C(Nc1ccccc1N1CCCC1)c1cccc(-c2cc3ccccc3oc2=O)c1	?	?	-5.9%	?	-20.6%
CCC(=O)N(Cc1cc(=O)[nH]c2ccccc12)c1ccc(C)cc1C	?	?	-13.5%	3.1%	-10.7%
C#CCOCCOCCOCCNc1nc(N2CCN(C(=O)Cn3cc(CCCCN)nn3)CC2)nc(N2CCN(C(=O)Cn3cc(CCCN=C(N)N)nn3)CC2)n1	0.828µM*	?	-11.8%	/	3.2%
O=C(NCc1ccccn1)Nc1ccc(Br)cc1	1.65µM*	12.6%	10.7%	-2.1%	15.2%
Cc1cccc(-c2cc3nc(C)cc(NCCCN(C)C)n3n2)c1	379.5%	10.4µM*	3.4%	-13.5%	2.5%
O=C(CN1C(=O)NC2(CCCC2)C1=O)Oc1ccc2ccc(=O)oc2c1	-29.0%	1.6%	56.2µM*	/	0.0%
O=C(CCc1nnc2ccc(N3CCC4(CC3)OCCO4)nn12)N1CCCCC1	-29.9%	4.7%	-1.9%	-2.8%	-3.0%
COc1cccc(C(=O)N(Cc2cc3cc(C)ccc3[nH]c2=O)C(C)C)c1	3.7µM*	7.38µM*	-4.2%	-17.7%	11.6%
O=C(CNC(=O)c1ccccc1O)N/N=C/c1cc(Br)ccc1OC(=O)/C=C/c1ccco1	8.28µM*	?	?	/	18.2%
O=C(c1ccc(Cn2cc(Cl)cn2)cc1)N1CCN(c2ccccc2)CC1	7.38µM*	-13.9%	-5.2%	-61.4%	-5.3%
CN=C1SC(CC(=O)Nc2ccccc2F)C(=O)N1C (stereo not given)	10.1%	16.0%	0.5%	-10.3%	30.9%
Cc1cc(NC(=O)CSc2nc3cc(C(=O)NCCCOC(C)C)ccc3c(=O)n2Cc2ccco2)no1	?	?	0.0%	/	-2.5%
c1ccc2c(C3=NNC(=NC4CC4)SC3)c[nH]c2c1	-88.0%	-97.7%	7.3%	0.6%	-8.5%[11.6 µM]
COc1cc(C(=O)NCC(=O)N/N=C(/C)c2cccs2)cc(OC)c1OC	1.65µM*	0.0%	5.6%	-3.0%	6.8%
Cc1ccc(C2N=C(N)Nc3nc4ccccc4n32)cc1 (stereo not given)	-8.7%	-13.9%	12.9%	/	15.6%
CCOC(=O)C1CCCN(C(=O)c2cc3cc(Br)ccc3oc2=O)C1 (stereo not given)	?	26.6%	-11.1%	/	0.0%
Cc1csc(=O)n1CCC(=O)OCC(=O)Nc1ccc(S(N)(=O)=O)cc1	?	25.1%	-32.3%	/	-11.6%
